The list is not random: actives were taken first. Their share in the collection is about 2.5%.
p53ts 32C kill: kills p53ts cells at the permissive temperature. H1299-p53A138V at 32C, ATP luminescence viability, 24 h. AID 924. Potency, µM (titrated, usually from 46.1 µM), most hits filed as cytotoxic. 130,000 tested, 0.93% active; note: nearly all actives have a fitted effect of over 55% in size
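H1299-p53 A138V cells (temperature-sensitive p53) exposed 24 h to up to 46 uM compound at 32C, where p53 is wild-type in conformation. Viability read as ATP luminescence and normalised to DMSO and 100 uM tamoxifen. AC50 fitted with the Hill equation.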
Casp7 inh: allosteric or competitive inhibitors of human caspase-7. recombinant caspase-7, Ac-DEVD-AFC fluorescence rate. Potency, µM (series often up to 57.5 µM), actives largely listed as inhibitors. 75,000 tested, 0.02% active; active = well fitted inhibition curve with a large enough effect in the main read-out, with a control signal flat, not every such curve was filed as active; inconclusive = small, poorly fitted or top-dose-only effect, or a change in a side signal
p53ts 39C kill: kills p53ts cells at the nonpermissive temperature | H1299-p53A138V viability at 39C, ATP luminescence, 24 h | Potency, µM (series often up to 46.1 µM), actives largely listed as cytotoxic | 130,000 tested, 1.5% active | AID 902; note: nearly all actives have a fitted effect of over 55% in size
Luciferase inh: firefly luciferase inhibition; P08659; purified firefly luciferase, luminescence, 8 min; Potency, µM (doses to about 57.1 µM), actives largely listed as inhibitors; 72,000 tested, 2.2% active; AID 411; note: nearly all actives have a fitted effect of over 40% in size
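Luminescence read-out after 8 min at room temperature; enzyme reaction used luciferin plus 10 uM ATP (linear range) in imidazole buffer pH 7.2 with KCl, MgCl2, Tween 20 and BSA. Each sample was run as a titration.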
IkB sig inh: IkB pathway inhibition in ABC-DLBCL cells; Potency, µM (top dose mostly 57.1 µM); 110,000 tested, 0.04% active; ABC-DLBCL IkBa-CBG/CBR dual luciferase ratio, 4 h; response scale: scaled: untreated 0%, proteasome inhibitor 100%; active = well fitted curve in the direction sought with a large enough effect in the signal ratio, not every such curve was filed as active; inconclusive = small, poorly fitted or top-dose-only effect, or a change in a side signal; the % refers to the signal ratio;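 note: the direction sought is a rising ratio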
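Curves were fitted separately to fusion (green), unfused (red) and ratio luminescence, then classed by r2, magnitude and activity. Cells: OCI-Ly3, 4 h compound plus doxycycline at 37C; 10 uM MG-132 defined full response.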
Casp1 inh: blocks human caspase-1 allosterically or competitively. 75,000 tested, 0.03% active. P29466. Potency, µM (series often up to 57.5 µM), most hits filed as inhibitors. Caspase-1 enzyme, Ac-WEHD-AFC fluorogenic rate. AID 900
Of the large screens only hits and unclear results are named; the others gave an inactive call. Unless noted, calls come from the whole dose curve; as a rule, active = well fitted curve in the direction sought with a large enough effect; inconclusive = small, poorly fitted or top-dose-only effect, or another doubt; inactive = no such curve, though single readings can be large; an effect the other way counts as inactive or inconclusive.

COc1ccc2sc(NC(=O)c3ccco3)nc2c1	p53ts 32C kill 10µM, p53ts 39C kill 10µM, Luciferase inh 7.9µM, IkB sig inh inconclusive
Cc1cccc(N(C)C(CNS(=O)(=O)c2ccccc2)c2ccccc2)c1 (configuration not stated)	p53ts 39C kill 32µM, IkB sig inh inconclusive (no result: Casp7 inh, Luciferase inh, Casp1 inh)
c1ccc2c(c1)CCCC2NC1=NCCC1 (configuration not stated)	none
Cc1ccc(OCC(O)Cn2c(=N)n(CCN3CCCCC3)c3ccccc32)cc1 (configuration not stated)	p53ts 39C kill 13µM, IkB sig inh inconclusive
Cc1cc(NCCN2CCOCC2)n2ncc(-c3ccccc3)c2n1	Luciferase inh 20µM
NC(=O)c1c(NC(=O)c2cccs2)sc2c1CCCCCC2	p53ts 32C kill inconclusive, Casp7 inh inconclusive, p53ts 39C kill inconclusive, Luciferase inh 7.9µM (no result: Casp1 inh)
Cn1c(-c2ccccc2)cnc1SCc1nc2ccccc2c(=O)[nH]1	p53ts 32C kill 13µM, p53ts 39C kill inconclusive, Luciferase inh 5µM
O=C(N/N=C/c1cccs1)c1ccc2c(c1)OCO2	p53ts 32C kill 8.9µM, p53ts 39C kill 10µM (no result: Casp7 inh, Luciferase inh, IkB sig inh, Casp1 inh)
CN(C)c1ccc(-c2noc(-c3ccccc3O)n2)cc1	p53ts 32C kill inconclusive, p53ts 39C kill inconclusive, Luciferase inh 1µM, IkB sig inh inconclusive
CCc1ccc(NC(=O)CSc2nnc3[nH]c(=O)cc(-c4ccccc4)n23)cc1	p53ts 39C kill 6.3µM (no result: Casp7 inh, Luciferase inh, Casp1 inh)
CC1(C)CC2CC(C)(CN2C(=O)COC(=O)c2ccc(Cl)cc2N)C1 (configuration not stated)	none
Cc1ccc(OCC(O)Cn2c(=N)n(CCN3CCOCC3)c3ccccc32)cc1 (configuration not stated)	none
COCCn1c(COc2ccc(C)cc2)nc2ccccc21	p53ts 32C kill inconclusive, p53ts 39C kill inconclusive, Luciferase inh 13µM
CCOC(=O)N1CCN(S(=O)(=O)c2cc(Br)cnc2N)CC1	none
CC(=O)n1nc(-c2ccco2)nc1SCc1ccccc1	p53ts 32C kill 13µM, Casp7 inh inconclusive, p53ts 39C kill inconclusive
COC(=O)c1[nH]c2cc(OC)ccc2c1NC(=O)CCN1CCCC(C)(C)C1	none (no result: p53ts 32C kill, Casp7 inh, p53ts 39C kill, IkB sig inh, Casp1 inh)
COc1ccc(C(c2nnnn2CC2CCCO2)N2CCN(c3ccccc3)CC2)cc1 (configuration not stated)	none
COCCNC(=O)CSc1nnc(NC(=O)Nc2ccc(C)cc2)s1	p53ts 32C kill 11µM, p53ts 39C kill inconclusive (no result: Casp7 inh, Luciferase inh, Casp1 inh)
O=C(Nc1ccc2c(c1)OCO2)c1cccc(Cl)c1	p53ts 32C kill inconclusive, p53ts 39C kill inconclusive, Luciferase inh 13µM, IkB sig inh inconclusive
CN(C)c1ccc(-c2cc(NCc3cccnc3)ncn2)cc1	p53ts 32C kill inconclusive, p53ts 39C kill 7.9µM
Cc1c(NC(=O)C(C)N2C(=O)C3C4C=CC(C4)C3C2=O)c(=O)n(-c2ccccc2)n1C (configuration not stated)	none
CCCc1nc2ccccc2c(=O)n1/N=C/c1ccc(O)cc1O	none
CCOC(=O)COc1ccc(S(=O)(=O)NCc2cccnc2)cc1	none
CCOC(=O)c1c(-c2cccs2)csc1NC(=O)CN1CCOCC1	none
COc1ccc(C2C(C(=O)c3ccc(C)o3)=C(O)C(=O)N2c2cc(C)on2)cc1OC (configuration not stated)	none
CCN(c1ccccc1)C(CNS(=O)(=O)c1ccccc1)c1ccccc1 (configuration not stated)	p53ts 39C kill inconclusive (no result: Casp7 inh, Luciferase inh, Casp1 inh)
CCOCCCNC(=O)c1ccc2c(c1)OCO2	none
O=C(CSc1nnc2[nH]c(=O)cc(-c3ccccc3)n12)Nc1ccccc1C(F)(F)F	p53ts 32C kill inconclusive, p53ts 39C kill inconclusive (no result: Casp7 inh, Luciferase inh, Casp1 inh)
COc1ccccc1-c1nc(-c2ccc(Br)cc2)no1	p53ts 39C kill inconclusive, Luciferase inh 13µM, IkB sig inh inconclusive
CC(=O)c1c(N2CCN(C(=O)c3ccco3)CC2)nc(=S)n(-c2ccccc2)c1C	none
COC(=O)[C@@]1(Cc2ccccc2)[C@H]2c3cc(C(=O)N4CCCC4)n(Cc4cc(F)cc5c4OCOC5)c3C[C@H]2CN1C(=O)c1ccccc1	none (no result: Luciferase inh, IkB sig inh)
Cc1ccc(-c2cn3nc(C)c(C)nc3n2)cc1	p53ts 32C kill inconclusive, Casp7 inh inconclusive, p53ts 39C kill inconclusive, Luciferase inh 2.5µM, IkB sig inh inconclusive (no result: Casp1 inh)
C=CCOc1c(CNc2nccs2)cccc1OCC	p53ts 32C kill inconclusive, p53ts 39C kill inconclusive, Luciferase inh 13µM
Cc1ccc2sc(-c3ccc(NC(=O)CCN4C(=O)c5ccccc5C4=O)cc3)nc2c1	none (no result: p53ts 32C kill, Casp7 inh, Luciferase inh, IkB sig inh, Casp1 inh)
CCOc1ccc(NC(=O)Cn2c(=O)n(CCCS(=O)(=O)C3CCCCC3)c(=O)c3ccccc32)cc1	IkB sig inh inconclusive (no result: Casp7 inh, Luciferase inh, Casp1 inh)
Cc1nc(-c2ccccc2)sc1-c1ccc(SCC(=O)Nc2cccc(C(F)(F)F)c2)nn1	p53ts 39C kill 10µM (no result: Casp7 inh, Luciferase inh, Casp1 inh)
COc1ccc(C(CNC(=O)c2oc3cc(C)c(Cl)cc3c2C)N2CCCCC2)cc1 (configuration not stated)	IkB sig inh inconclusive (no result: Casp7 inh, Luciferase inh, Casp1 inh)
Cc1cc(=O)[nH]c(S/C=C/c2ccccc2)n1	p53ts 32C kill 6.3µM, p53ts 39C kill 5µM, Luciferase inh 16µM, IkB sig inh inconclusive
Cc1ccc(C)c(NS(=O)(=O)c2ccc3oc(=O)c4ncn(C)c4c3c2)c1	p53ts 32C kill inconclusive, p53ts 39C kill 7.9µM, IkB sig inh inconclusive (no result: Casp7 inh, Luciferase inh, Casp1 inh)
CCOC(=O)C1=C[C@@]2(CC)CCCN3CCc4c(n1c1ccccc41)[C@H]32	none
CCOC(=O)c1c(C)c(C(=O)Nc2ccc3c(c2)OCO3)c(C)n1C	none
Cc1cc(NCCCn2ccnc2)n2ncc(-c3ccccc3)c2n1	p53ts 32C kill 3.2µM, p53ts 39C kill 4µM, Luciferase inh 1.6µM
CCS(=O)(=O)Nc1cc(-c2cn3ccc(C)cc3n2)ccc1C	p53ts 32C kill inconclusive, p53ts 39C kill 13µM (no result: Casp7 inh, Luciferase inh, Casp1 inh)
Cc1occc1-c1nnc(SCC(=O)Nc2ccc(F)cc2)n1Cc1ccccc1	IkB sig inh inconclusive
O=C(Nc1nc2c(s1)CCCC2)c1cccs1	p53ts 32C kill 10µM, p53ts 39C kill 10µM, Luciferase inh 5µM, IkB sig inh inconclusive
CN=c1scc(C)n1/N=C/c1ccc2c(c1)OCO2	p53ts 32C kill 5µM, p53ts 39C kill 5µM, Luciferase inh 4µM, IkB sig inh inconclusive
Cc1cc(C(=O)Nc2ccc3c(c2)OCO3)cs1	p53ts 32C kill 13µM, p53ts 39C kill 10µM, Luciferase inh 16µM
Cc1ccc(OCc2nc3ccccc3n2CCOc2ccc(Cl)cc2)cc1	IkB sig inh inconclusive (no result: Casp7 inh, Luciferase inh, Casp1 inh)
COC(=O)/C=c1/sc2n(c1=O)CCN=2	none
COC(=O)c1ccc(C(NC(=O)OCc2ccccc2)/C(C)=C/[C@@H](C)C(=O)N[C@@H](CO)Cc2ccccc2)cc1 (some centres not stated)	none (no result: Luciferase inh, IkB sig inh)
Cc1ccc(-c2noc(-c3ccccc3Br)n2)cc1	p53ts 32C kill 13µM, p53ts 39C kill 10µM, Luciferase inh 3.2µM
CN1CCN(C(=O)c2ccc(CS(=O)(=O)c3c(Cl)cccc3Cl)o2)CC1	none
COc1ccc(C(=O)Nc2nnc(-c3ccccc3)o2)cc1OC	IkB sig inh inconclusive
CN(C)c1ccc(/C=c2\sc3n(c2=O)CCCN=3)cc1	p53ts 32C kill 13µM, Casp7 inh inconclusive, p53ts 39C kill 13µM, Luciferase inh 2.5µM, IkB sig inh inconclusive, Casp1 inh inconclusive
